HP1b binding inh – blocks HP1-beta chromodomain binding to methylated histone tails; P83916; AlphaScreen HP1-beta / biotin-H3K9me3 peptide binding; Potency, µM (titrated, usually from 114 µM), inactives show at the highest dose activity change, negative = inhibition, usual class: inhibitors; actives 0.56% (n = 390,000); also: nearly all actives have a fitted effect of over 70% in size
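HP1-beta protein (50 nM final) preincubated 30 min at room temperature with biotinylated H3(1-18)K9me3 peptide (50 nM) in PBS pH 7.4, 0.01% Tween-20, then compound added for 30 min. AlphaScreen streptavidin donor/nickel chelate acceptor beads (10 ug/mL final), 30 min dark, luminescence read.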
JMJD2A Tudor inh – inhibitors of human JMJD2A Tudor domain | AlphaScreen JMJD2A-Tudor / H3K4me3 peptide binding | Potency, µM (titrated, usually from 114 µM), inactives show top-dose activity change, negative = inhibition, actives largely listed as inhibitors | AID 504339 | O75164 | actives 4.4% (n = 390,000); also: % is scaled to controls: 0 for no effect and ±100 for the full control effect; nearly all actives have a fitted effect of over 50% in size
G9a block – blocks human histone lysine methyltransferase G9a. Potency, µM (top dose mostly 102 µM), for the others: top-dose activity, negative = inhibition, actives largely listed as inhibitors. G9a H3K9 monomethylation, AlphaScreen, 2 h. actives 8.8% (n = 350,000). Q96KQ7; also: % is scaled to controls: 0 for no effect and ±100 for the full control effect; nearly all actives have a fitted effect of over 75% in size
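Compounds were preincubated with 20 nM G9a for 15 min, after which biotinylated H3K9 peptide (500 nM) and SAM (20 uM) started a 2 h room-temperature reaction. Monomethylated product was quantified by antibody-based AlphaScreen chemiluminescence.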
BAZ2B block – inhibitors of human BAZ2B bromodomain | Potency, µM (top dose mostly 114 µM), for the others: at the highest dose activity change, negative = inhibition, usual class: inhibitors | Q9UIF8 | AlphaScreen BAZ2B-H3K14Ac peptide displacement | actives 4.4% (n = 360,000); also: % is scaled to controls: 0 for no effect and ±100 for the full control effect; nearly all actives have a fitted effect of over 60% in size
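AlphaScreen luminescence quantifies BAZ2B engagement of H3K14Ac peptide; the protein and biotinylated peptide are both at 50 nM final, buffer PBS pH 7.4 with 0.01% Tween-20, all steps at room temperature.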
ALOX12 inh – blocks human arachidonate 12S-lipoxygenase; P18054; purified 12hLO, xylenol orange hydroperoxide absorbance; Potency, µM (doses to about 108 µM), without a hit: at the top dose activity change, negative = inhibition, usual class: inhibitors; actives 1.1% (n = 580,000); AID 1671190; also: % is scaled to controls: 0 for no effect and ±100 for the full control effect
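Purified human 12hLO at 150 nM in 25 mM Hepes, 0.01% Triton X-100, pH 7.0, preincubated 15 min at room temperature with compound. Reaction started with 40 uM arachidonic acid, 30 min at room temperature. Hydroperoxide measured by Fe-xylenol orange, 573/405 nm absorbance ratio.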
PLK1 PBD inh – inhibitors of human PLK1 polo-box domain binding; Plk1 PBD binding of FITC phosphopeptide, fluorescence polarization; Potency, µM, without a hit: max response, negative = inhibition, most hits filed as inhibitors; actives 2.8% (n = 360,000); also: series mostly up to about 57 µM; % is scaled to controls: 0 for no effect and ±100 for the full control effect; nearly all actives have a fitted effect of over 65% in size
Target sequence (P53350 whole entry, looked up, the tested form may be a part): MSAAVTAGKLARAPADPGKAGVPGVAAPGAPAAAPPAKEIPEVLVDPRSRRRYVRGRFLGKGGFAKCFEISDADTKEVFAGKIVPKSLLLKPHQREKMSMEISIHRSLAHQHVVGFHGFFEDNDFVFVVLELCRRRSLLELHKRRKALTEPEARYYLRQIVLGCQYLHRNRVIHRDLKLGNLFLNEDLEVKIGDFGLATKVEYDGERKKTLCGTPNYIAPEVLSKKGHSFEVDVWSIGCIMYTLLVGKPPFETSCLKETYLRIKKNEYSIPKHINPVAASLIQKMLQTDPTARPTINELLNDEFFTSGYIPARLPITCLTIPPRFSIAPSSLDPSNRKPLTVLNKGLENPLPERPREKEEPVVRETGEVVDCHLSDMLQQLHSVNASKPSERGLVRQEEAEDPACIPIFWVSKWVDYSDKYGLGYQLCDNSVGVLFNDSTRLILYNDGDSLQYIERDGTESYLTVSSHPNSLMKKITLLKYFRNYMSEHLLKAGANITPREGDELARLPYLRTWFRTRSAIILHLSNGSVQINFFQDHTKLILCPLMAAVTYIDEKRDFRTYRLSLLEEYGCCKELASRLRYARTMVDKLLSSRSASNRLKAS
* marks the source's active call; other numbers are inactive results; u = inconclusive; x = no result shown; ! = not active in a repeat; [ ] = dose if it differs, or a comment. Most compounds without a hit are left out; they make up all but 9% or so of the library. Calls follow the shape of the dose curve; as a rule, active = well fitted curve in the direction sought with a large enough effect; inconclusive = small, poorly fitted or top-dose-only effect, or another doubt; inactive = no such curve, though single readings can be large; an effect the other way counts as inactive or inconclusive. Potency is read from the fitted curve at half-maximal effect.

SMILES | HP1b binding inh | JMJD2A Tudor inh | G9a block | BAZ2B block | ALOX12 inh | PLK1 PBD inh
CCOc1ccc(NC(=S)/C(=C(\[O-])c2ccc(C)c([N+](=O)[O-])c2)[n+]2ccccc2)cc1 | -29% | -36% | u | u | x | -13%
O=C(NCC1CCCO1)C1CCN(S(=O)(=O)Cc2ccccc2)CC1 (centres undefined) | 48% | -5% | 5%[12.7 µM] | 4% | 0% | -15%
CC(C)Oc1cccc(C(=O)NC(=S)Nc2ccc3c4c(cccc24)CC3)c1 | u | u | u | u | 18µM* | 1%
COc1ccc(Cl)cc1NC(=O)CNc1ccccc1CN(C)C1CCCCC1 | -14% | -31% | -33% | -36% | -25% | -3%
COc1cc(OC)c(S(=O)(=O)NC(C)C)cc1S(=O)(=O)NC(C)C | 29% | -11% | -10% | 12% | -12% | -20%
COC1=C(Nc2ccc(O)cc2)C(=O)c2ccccc2C1=O | 50µM* | 45µM* | 28µM* | 40µM* | u | -11%
COc1ccc(C2Nc3ccccc3C(=O)N2Cc2ccco2)cc1COc1ccc(NC(C)=O)cc1 (centres undefined) | 8% | 89µM*! | u | -6% | 0%[57.4 µM] | -1%
O=C(COc1ccccc1Cl)NCc1ccco1 | 12% | -6% | -12% | 1% | 0% | -13%
O=[N+]([O-])c1cccc(NN=Nc2ccccc2)c1 | -11% | u | 45µM* | u | 16µM* | -2%
Cc1c(-n2c(=S)[nH]c3ccccc3c2=O)c(=O)n(-c2ccccc2)n1C | 19% | 20µM* | u | -5% | -6% | -14%
O=C(N/C(=C\c1ccco1)C(=O)N1CCOCC1)c1ccco1 | 20% | -6% | 32µM* | 4% | 0% | -11%
CC(C)NC(=O)C[C@@H]1C[C@H]2O[C@H](CNC3CCN(C)CC3)[C@@H](O)[C@H]2O1 | x | x | x | x | 8%[176 µM] | x
COc1ccc(Nc2nc(C)c(-c3ccccc3)s2)cc1 | u | u | u | 16% | u | -1%
CC(Sc1nnc(C(F)(F)F)n1C)C(=O)Nc1ccc(N2CCOCC2)cc1 (centres undefined) | 23% | -6% | x | x | 2% | -3%
O=C(CSc1nnc(C2CC2)n1-c1ccccc1)Nc1ccc(N2CCOCC2)cc1 | 26% | -12% | 56µM* | -30% | 0% | 0%
C=CCN(c1ccccc1OC)S(=O)(=O)c1ccc(Cl)c(C(=O)Nc2ccc(N3CCOCC3)cc2)c1 | 4% | -31% | 25µM* | u | -18% | -1%
Fc1ccc2c(c1)C1C=CCC1C(c1cc3c(cc1Br)OCO3)N2 (centres undefined) | -24% | 45µM* | -39%[12.7 µM] | -36%[57.1 µM] | u | -3%
CC1CN=C(N(C(=O)Nc2ccccc2)c2ccc(S(=O)(=O)N3CCOCC3)cc2)S1 (centres undefined) | 24% | 11% | 7.1µM* | 12% | 11% | 2%
CC(C)[C@H](NC(=O)C1CCCC1)C(=O)N1CCC[C@H]1C(=O)NCCc1ccccc1Cl | x | x | x | x | 3% | x
CC/C(=N\Nc1nncc2ccccc12)c1ccc(F)cc1 | 12% | -25% | 40µM* | -14% | -2% | -8%
CN(C(=O)CSc1nc2ccc([N+](=O)[O-])cc2s1)C1CCS(=O)(=O)C1 (centres undefined) | 71% | -18% | 0%[12.7 µM] | -5% | 0% | u
Cn1nc([N+](=O)[O-])c(C(C#N)c2ccccn2)c(Cl)c1=O (centres undefined) | 10% | -27% | 11µM* | -36% | -10% | 30µM*
Cc1ccc(C)c(NC(=O)CN(C)C(=O)c2cccc(-n3cccc3)c2)c1 | 45µM* | 16µM* | 40µM* | 25µM* | -30% | u
C/C(CC(=O)Nc1ccc([N+](=O)[O-])cc1)=N/NC(=O)C1CC12CCC2 (centres undefined) | 44% | -12%[57.1 µM] | 3% | -9% | 6% | -18%
CCC(=O)NC(=S)Nc1ccccc1C(=O)NC1CCCCC1 | 30% | -4% | -25%[59 µM] | -12% | -9% | 4%
SMILES | HP1b binding inh | JMJD2A Tudor inh | G9a block | BAZ2B block | ALOX12 inh | PLK1 PBD inh
COc1ccc(-c2cc(C(=O)N3CCN(c4ccccc4OC)CC3)no2)cc1OC | 2% | u | 6%[59 µM] | 79µM* | -10% | -13%
O=C(Nc1ccc2c(c1)OCCO2)C1CCN(S(=O)(=O)c2ccc(Br)s2)CC1 | 4% | -27% | -3% | 1% | x | -6%
CC(C)CN(C(=O)COC(=O)c1ccccn1)c1c(N)n(Cc2ccccc2)c(=O)[nH]c1=O | -13% | 6.3µM* | 45µM* | u | -19% | -9%
COc1ccc(OC(=O)Cc2cccc3ccccc23)cc1 | 139% | 104% | 176% | 108% | -9% | -8%
C/C(=N\NC(=S)NCCc1ccccc1)c1cccs1 | u | u | u | 35µM* | 45µM* | -23%
COc1ccc(C(=O)C(C)OC(=O)c2sc(C)nc2C)cc1 (centres undefined) | 38% | -9% | -3%[12.7 µM] | 7% | 23% | -7%
Cc1cccc(NC(=O)c2sc3nc4c(cc3c2N)CCCCCC4)c1C | 90% | 2% | 36%[59 µM] | 42% | -10% | x
CC(C)(C)c1nnc(NC(=O)CS(=O)(=O)Cc2ccccc2)s1 | 2% | -4% | -39% | -38% | 40µM*! | u
Cc1ccc(S(=O)(=O)NC(Cc2ccccc2)C(=O)O)cc1 (centres undefined) | 37% | 5%[57.1 µM] | -31% | -5% | -9% | -12%
CCCCc1nc2cc(C(=O)N3CCNC(=O)C3CC(=O)OC)ccc2o1 (centres undefined) | 32% | -10% | -1% | -8% | 0% | -5%
COc1ccccc1CCNC(=O)c1cc2c(=O)n3cccc(C)c3nc2n1C | -12% | -34% | -7%[59 µM] | -21% | -31% | x
Cc1cc(-c2ccc(C)c(S(=O)(=O)NCCCN3CCN(c4ccccc4)CC3)c2)on1 | -8%[57 µM] | u | 71µM* | u | -3% | 1%
CC1CN(C2=NC(=O)/C(=C3/C(=O)N(Cc4ccc(F)cc4)c4ccccc43)S2)CC(C)O1 (centres undefined) | u | -33% | x | u | u | u
CC(C)[C@@H](N)C(=O)O | x | x | -1%[59 µM] | x | x | x
COc1cc(O)c(C(C)=O)c(CC(=O)O)c1 | u | 32µM* | u | 40µM* | u | u
CN(CCc1ccccn1)C(=O)CN(C)S(=O)(=O)c1ccc2c(c1)c(=O)n(C)c(=O)n2C | 21% | -8% | 12%[59 µM] | 6% | 17% | -3%
CC1CCC(C(=O)c2c(O)c3ccccc3oc2=O)CC1 (centres undefined) | 15% | -19% | 50µM* | 9% | 0% | -8%
COC(=O)C1=C(C)NC(C)=C(C(=O)OC)C1c1ccc(-c2cc(Cl)ccc2Cl)o1 | 53% | -12% | 18µM* | -5% | u | -10%
CC1=NOC(=O)/C1=C\c1ccc(-c2ccc(Cl)cc2Cl)o1 | -17% | u | 8.9µM* | u | 16µM* | 0.42µM*
